# Data taken from article PMC10726135, “HNF4α isoforms regulate the circadian balance between carbohydrate and lipid metabolism in the liver”.
# Whole data set: some 18,000 sequences, median “log2 normalized intensity” near 0.39, cut for the highest 2% near 6.6. The entries come from a sample that favours the highest values as a whole.
# Biological target: T1, HNF4alpha2 (COS-7 nuclear extract) (Homo sapiens, UniProt P41235 1-474)
# T1 sequence: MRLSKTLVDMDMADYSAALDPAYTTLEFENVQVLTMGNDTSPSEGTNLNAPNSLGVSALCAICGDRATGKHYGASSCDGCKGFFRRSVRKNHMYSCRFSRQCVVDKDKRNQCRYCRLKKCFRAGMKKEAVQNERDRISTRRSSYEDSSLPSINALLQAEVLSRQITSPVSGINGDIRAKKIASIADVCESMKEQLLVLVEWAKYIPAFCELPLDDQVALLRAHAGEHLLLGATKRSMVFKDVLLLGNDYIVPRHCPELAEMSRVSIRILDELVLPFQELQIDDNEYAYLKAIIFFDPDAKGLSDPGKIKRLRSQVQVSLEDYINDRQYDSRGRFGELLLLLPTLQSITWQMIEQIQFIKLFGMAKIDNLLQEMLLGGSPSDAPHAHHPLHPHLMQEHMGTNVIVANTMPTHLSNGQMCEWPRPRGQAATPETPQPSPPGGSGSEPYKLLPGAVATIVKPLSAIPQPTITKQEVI
# Assay: protein-binding microarray; COS-7 nuclear extract on double-stranded Agilent 4x180k PBM; binding buffer, salt, pH and temperature not given in the material; high values mean tight binding
# Conditions: chain copies: 2; label: 3' end of strand 1 on the slide; dsDNA, one strand shown
# Procedure, shortened: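 Binding signal is the background-corrected, normalized gProcessedSignal calculated by Agilent software. It was measured by applying nuclear extracts of COS-7 cells transiently transfected with a human HNF4α isoform expression vector to a custom Agilent SurePrint G3 4x180k array of ~44,000 double-stranded ~60-nt test sequences in quadruplicate, then imaging bound HNF4α on an Agilent G2565CA scanner at 2-µm resolution.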
row,Sequence,binding signal
1,CATCTTTGAAGAGCACAGGGTCAGCAGATCGCCTAGGGAGATTAGAGTATCGGTCGA,1.17 log2 normalized intensity
2,AGTGAACTCAAAGAAAAGTTATGTTGGGCAGCCTAGGGAGATTAGAGTATCGGTCGA,1.17 log2 normalized intensity
3,AACCTTTGCCCCAGCTGTCACCCAGCCAGAGCCTAGGGAGATTAGAGTATCGGTCGA,3.68 log2 normalized intensity
4,CCCATCCAAAGGTCAGCAATCTCAAAGACTGCCTAGGGAGATTAGAGTATCGGTCGA,2.36 log2 normalized intensity
5,AGTCATGTCTTCATGCTTTCAGCCTCTCTGGCCTAGGGAGATTAGAGTATCGGTCGA,0.358 log2 normalized intensity
6,CATCTGAACTCTTCATGGACTCCTCTTATCGCCTAGGGAGATTAGAGTATCGGTCGA,1.6 log2 normalized intensity
7,TGGGTTCAAAGGTCAGAAAAAGCTGACGCCGCCTAGGGAGATTAGAGTATCGGTCGA,6.84 log2 normalized intensity
8,CCCTCAGCAACTGCAAGGCTGACCCGTGAAGCCTAGGGAGATTAGAGTATCGGTCGA,1.4 log2 normalized intensity
9,TTACTGGACTTGATCCATTCTACCCCTGTGGCCTAGGGAGATTAGAGTATCGGTCGA,2.73 log2 normalized intensity
10,CGGGTATGTGGGGCGTGTGTTAGACTTTGGGCCTAGGGAGATTAGAGTATCGGTCGA,4.22 log2 normalized intensity
11,TGACTACCAGGTTCTGTACTTTGGAACCTGGCCTAGGGAGATTAGAGTATCGGTCGA,6.78 log2 normalized intensity
12,ATGCATAGAAGTATGTCTGGGATTTGAAGGGCCTAGGGAGATTAGAGTATCGGTCGA,-0.542 log2 normalized intensity
13,CAGGACTGCGTAACTTACAGTGCACTTTGAGCCTAGGGAGATTAGAGTATCGGTCGA,4.9 log2 normalized intensity
14,CCTATATAGTTGAGATTGTAACCGTAAATGGCCTAGGGAGATTAGAGTATCGGTCGA,1.55 log2 normalized intensity
15,AGCCCCACAGAGCAAAGGTCATGCATAGAAGCCTAGGGAGATTAGAGTATCGGTCGA,4.52 log2 normalized intensity
16,AGTGTAAATATTTGAGGACACAAAGTGGACGCCTAGGGAGATTAGAGTATCGGTCGA,2.09 log2 normalized intensity
17,CACACACACACACATTGCAGTATGCCCCCCGCCTAGGGAGATTAGAGTATCGGTCGA,5.1 log2 normalized intensity
18,GCTGTGCCGAGCCTGCAGGTGAATGGAAACGCCTAGGGAGATTAGAGTATCGGTCGA,-0.549 log2 normalized intensity
19,TGGGCTCCTGCCTTGGAGAAGTGAACTTTGGCCTAGGGAGATTAGAGTATCGGTCGA,4.34 log2 normalized intensity
20,CTTTGTATAAGCCGTGCAAAGTTCATCCCTGCCTAGGGAGATTAGAGTATCGGTCGA,3.24 log2 normalized intensity
21,TTACCCTGCAGTGTGACCTTTGCCTTCTTGGCCTAGGGAGATTAGAGTATCGGTCGA,7.49 log2 normalized intensity
22,TGGTATGCTAGAGTACTTGGACTTTAACCTGCCTAGGGAGATTAGAGTATCGGTCGA,9.48 log2 normalized intensity

row,Sequence,binding signal
1,ACTTGTTCCCTGTCGCTATCTTATCTGGGCGCCTAGGGAGATTAGAGTATCGGTCGA,1.62 log2 normalized intensity
2,GGACTTTGGCCTTACTTGGCCTGTTTGCTGGCCTAGGGAGATTAGAGTATCGGTCGA,5.51 log2 normalized intensity
3,CAGCCTGGAGGAGGGCGAGGCCGAGCCTCAGCCTAGGGAGATTAGAGTATCGGTCGA,-0.906 log2 normalized intensity
4,ACCTTTGCCCTGGATCTTGAAGCAGAAAACGCCTAGGGAGATTAGAGTATCGGTCGA,1.58 log2 normalized intensity
5,ACACAAACTATGACCTTTGAAACTTACATTGCCTAGGGAGATTAGAGTATCGGTCGA,5.64 log2 normalized intensity
6,GTGAGTGGACTTTGGTCCTGGTCAGACTTGGCCTAGGGAGATTAGAGTATCGGTCGA,5.76 log2 normalized intensity
7,GAATCACTCACTGACCTCTTTTGGATTTTTGCCTAGGGAGATTAGAGTATCGGTCGA,1.73 log2 normalized intensity
8,TCTTCCTAGGCAATCCCATGACCTTTGTACGCCTAGGGAGATTAGAGTATCGGTCGA,8.78 log2 normalized intensity
9,TGCACTTTGACCGCTCATTTGATCCTCACAGCCTAGGGAGATTAGAGTATCGGTCGA,3.87 log2 normalized intensity
10,TGCCCCAGGAATGCCTTTTCTTTCATGTTGGCCTAGGGAGATTAGAGTATCGGTCGA,1.43 log2 normalized intensity
11,TACATTGGACAACTGTACTTTGGACTGGGGGCCTAGGGAGATTAGAGTATCGGTCGA,5.99 log2 normalized intensity
12,GAGAGTTCCCTTGGAATGCCAGATGACCTTGCCTAGGGAGATTAGAGTATCGGTCGA,4.14 log2 normalized intensity
13,CAAATAAAGTTTGAGGAGAGTCAAAGGTTAGCCTAGGGAGATTAGAGTATCGGTCGA,3.24 log2 normalized intensity
14,CTTCTTTGAAAGTTTGGTGGACTTTGGCCGGCCTAGGGAGATTAGAGTATCGGTCGA,9.62 log2 normalized intensity
15,TAGCCTTATCTCAGATGAGACTTTGGACTTGCCTAGGGAGATTAGAGTATCGGTCGA,7.96 log2 normalized intensity
16,AAGGGCTGAGGTTAAAGTCCACATTCTTTAGCCTAGGGAGATTAGAGTATCGGTCGA,5.76 log2 normalized intensity
17,CTTAAAGGCCTGTGTCGATGTTAACGCTAAGCCTAGGGAGATTAGAGTATCGGTCGA,-0.828 log2 normalized intensity
18,TCCAAAATACGACCTTTGGACAGGGTGACGGCCTAGGGAGATTAGAGTATCGGTCGA,6.8 log2 normalized intensity
19,GGTGACCCCTCAGTTTTTCTCTTTTGACCTGCCTAGGGAGATTAGAGTATCGGTCGA,4.09 log2 normalized intensity
20,ACAGGGCTTGGGGTGGGGTTGGAGTCCAGAGCCTAGGGAGATTAGAGTATCGGTCGA,1.25 log2 normalized intensity
21,GATAAGCGTATTTCAACCTTTGATCTATAAGCCTAGGGAGATTAGAGTATCGGTCGA,5.94 log2 normalized intensity
